Results: PubChem BioAssay AID1159580 (chemical genetic matrix, 2015)
Several values for one entry are separate records, joined by “and”; a condition that tells them apart may be missing. Equal values may be shown once. Out of some 5,500 compounds screened, about 2,000 (36%) were called active. Inconclusive results (about 18%) are left out. Rule as the data show it: active = normalized growth mostly below about 0.91 (no sharp cut-off); inconclusive = no clear call, values can overlap the other calls; inactive = mostly above about 0.92. This is one part of the list.

Test: chemical genetic growth profiling, strain panel (AID 1159580);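 also: tested at 20 µM; growth read once vehicle control cultures reached saturation at 30 °C; 1 = growth at the plate median or of vehicle wells; lower values mean less growth of the strain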
Details: S. cerevisiae deletion strains, growth OD

Measured: normalized growth

COc1ccc2c(c1OC)C(=O)O[C@H]2[C@H]1c2cc3c(cc2CCN1C)OCO3
inactive: locus YAL013W, strain DEP1, active compounds read low 0.997 | locus YAL021C, strain ccr4, active compounds read low 0.987 | locus YAL026C, strain drs2, active compounds read low 1.01 | locus YAL030W, strain snc1, active compounds read low 1 | locus YBL061C, strain skt5, active compounds read low 0.997 | locus YBR009C, strain hhf1, active compounds read low 1.01 | locus YBR021W, strain FUR4, active compounds read low 1 | locus YBR023C, strain chs3, active compounds read low 0.988 | locus YBR171W, strain sec66, active compounds read low 0.988 | locus YBR229C, strain ROT2, active compounds read low 1.01 | locus YBR231C, strain swc5, active compounds read low 1 | locus YBR279W, strain paf1, active compounds read low 0.995 | locus YCL011C, strain gbp2, active compounds read low 1 | locus YCL016C, strain dcc1, active compounds read low 1 | locus YCL029C, strain bik1, active compounds read low 1.02 | locus YCL061C, strain MRC1, active compounds read low 1 | locus YCL069W, strain vba3, active compounds read low 1 | locus YCR088W, strain abp1, active compounds read low 1.01 | locus YDL005C, strain med2, active compounds read low 0.997 | locus YDL035C, strain GPR1, active compounds read low 1 | locus YDL040C, strain nat1, active compounds read low 0.991 | locus YDL074C, strain BRE1, active compounds read low 1.01 | locus YDL101C, strain DUN1, active compounds read low 1.02 | locus YDL134C, strain PPH21, active compounds read low 1 | locus YDL185W, strain tfp1, active compounds read low 1 | locus YDL192W, strain arf1, active compounds read low 1.01 | locus YDR001C, strain nth1, active compounds read low 0.999 | locus YDR069C, strain doa4, active compounds read low 1 | locus YDR101C, strain arx1, active compounds read low 1 | locus YDR137W, strain rgp1, active compounds read low 0.988 | locus YDR150W, strain NUM1, active compounds read low 1 | locus YDR159W, strain sac3, active compounds read low 0.989 | locus YDR162C, strain NBP2, active compounds read low 0.966 | locus YDR195W, strain ref2 0.998 | locus YDR297W, strain sur2, active compounds read low 1 | locus YDR318W, strain mcm21, active compounds read low 1.01 | locus YDR334W, strain swr1, active compounds read low 1 | locus YDR335W, strain msn5, active compounds read low 0.989 | locus YDR388W, active compounds read low 1.01 | locus YDR392W, strain spt3, active compounds read low 0.928 | locus YDR502C, strain sam2, active compounds read low 1 | locus YEL003W, strain gim4, active compounds read low 0.998 | locus YEL037C, strain rad23, active compounds read low 0.99 | locus YEL061C, strain CIN8 (second series), active compounds read low 0.991 | locus YEL061C, strain CIN8, active compounds read low 0.991 | locus YER015W, strain faa2, active compounds read low 1 | locus YER016W, strain bim1, active compounds read low 0.997 | locus YER110C, active compounds read low 1.01 | locus YER111C, strain swi4, active compounds read low 0.993 | locus YER155C, strain BEM2 (second series), active compounds read low 0.994 | locus YER155C, strain BEM2, active compounds read low 0.992 | locus YER167W, strain BCK2, active compounds read low 1.01 | locus YFR010W, strain ubp6, active compounds read low 1.01 | locus YGL078C, strain dbp3, active compounds read low 1.01 | locus YGL086W, strain mad1, active compounds read low 1 | locus YGL167C, strain pmr1, active compounds read low 0.997 | locus YGL173C, strain kem1, active compounds read low 0.993 | locus YGL227W, strain vid30, active compounds read low 0.993 | locus YGL240W, strain doc1, active compounds read low 1 | locus YGL248W, strain PDE1, active compounds read low 1.01 | locus YGL253W, strain hxk2, active compounds read low 0.994 | locus YGR078C, strain PAC10, active compounds read low 0.992 | locus YGR135W, strain pre9, active compounds read low 0.996 | locus YGR229C, strain SMI1, active compounds read low 0.99 | locus YGR252W, strain gcn5, active compounds read low 0.953 | locus YHR013C, strain ard1, active compounds read low 0.974 | locus YHR027C, strain rpn1, active compounds read low 0.992 | locus YHR030C, strain SLT2, active compounds read low 1.01 and 1.04 | locus YHR079C, strain IRE1 (second series), active compounds read low 1.02 | locus YHR079C, strain IRE1, active compounds read low 1.05 | locus YHR094C, strain hxt1, active compounds read low 1.01 | locus YHR129C, strain ARP1, active compounds read low 1.02 | locus YHR142W, strain chs7, active compounds read low 0.995 | locus YHR200W, strain rpn10, active compounds read low 1 | locus YIL066C, strain RNR3, active compounds read low 1 | locus YIL073C, strain SPO22, active compounds read low 0.997 | locus YIL125W, strain kgd1, active compounds read low 1.01 | locus YIR030C, strain dcg1, active compounds read low 1.02 | locus YJL092W, strain hpr5, active compounds read low 0.999 | locus YJL095W, strain BCK1 (second series), active compounds read low 1 | locus YJL095W, strain BCK1, active compounds read low 1.02 | locus YJL115W, strain asf1, active compounds read low 0.995 | locus YJL129C, strain trk1, active compounds read low 0.992 | locus YJL134W, strain LCB3, active compounds read low 1 | locus YJL154C, strain vps35, active compounds read low 0.997 | locus YJL164C, strain tpk1, active compounds read low 0.991 | locus YJL166W, strain qcr8, active compounds read low 0.994 | locus YJL168C, strain set2, active compounds read low 1.01 | locus YJL187C, strain SWE1 (second series), active compounds read low 1.01 | locus YJL187C, strain SWE1, active compounds read low 0.999 | locus YJR043C, strain POL32, active compounds read low 1.01 | locus YJR066W, strain TOR1, active compounds read low 0.976
